Test results: the supplement of paper PMC10849652
Targets with a hit are over-represented here; the source holds about 8,800 in all. About 0.5% of all pairs of compound and target were hits.

Tests used:
Experiment in all cases: log2 fold change, soluble protein after heating vs DMSO (PISA); higher = thermal stabilisation; K562 lysate, 10 uM; active = over 0.2 and 3.5 SD of the protein, either way, in both replicates (recomputed)
alvocidib = compound: CN1CC[C@H](c2c(O)cc(O)c3c(=O)cc(-c4ccccc4Cl)oc23)[C@H](O)C1 [alvocidib]
How it was run: (§1)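 Following dounce homogenisation of K562 pellets in PBS pH 7.4 with 1 mM MgCl2, crude extract at 1 mg/mL protein was incubated for 30 min with 10 μM compound. Aliquots were then heated for 3 min over 48°C-58°C and pooled, NP-40 was added to 0.5% at 4°C, and soluble protein was recovered as the supernatant at 21,000xg for 90 min. Channel-sum-equalised TMTpro 16plex LC-MS/MS quantified this protein. Each value, from duplicates, is a log-two fold change in thermal stability relative to solvent controls.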

Tubastatin A = compound: CN1CCc2c(c3ccccc3n2Cc2ccc(C(=O)NO)cc2)C1 [Tubastatin A]
How it was run: as §1

[1] = compound: CNC(=O)C1=CC=CC=C1NC2=NC(=NC=C2Cl)NC3=C(C=C(C=C3)N4CCOCC4)OC
How it was run: as §1

defactinib = compound: CNC(=O)c1ccc(Nc2ncc(C(F)(F)F)c(NCc3nccnc3N(C)S(C)(=O)=O)n2)cc1 [defactinib]
How it was run: as §1

[2] = compound: CNc1nc(-c2ccc3c(N)n[nH]c3c2)cc(N2C[C@@H](C(=O)NC3CCCCC3)CC[C@H]2C)n1
How it was run: as §1

encorafenib = compound: COC(=O)N[C@@H](C)CNc1nccc(-c2cn(C(C)C)nc2-c2cc(Cl)cc(NS(C)(=O)=O)c2F)n1 [encorafenib]
How it was run: as §1

[3] = compound: COC(=O)[C@H](CCSC)NC(=O)C1=C(C=C(C=C1)NC[C@H](CS)N)C2=CC=CC=C2
How it was run: as §1

alisertib = compound: COc1cc(Nc2ncc3c(n2)-c2ccc(Cl)cc2C(c2c(F)cccc2OC)=NC3)ccc1C(=O)O [alisertib]
How it was run: as §1

[4] = compound: COc1cc2nc(-c3cc(F)ccc3O)nc(N[C@@H]3CNC[C@H]3C(C)(C)O)c2cc1OC
How it was run: as §1

gefitinib = compound: COc1cc2ncnc(Nc3ccc(F)c(Cl)c3)c2cc1OCCCN1CCOCC1 [gefitinib]
How it was run: as §1

lapatinib = compound: CS(=O)(=O)CCNCc1ccc(-c2ccc3ncnc(Nc4ccc(OCc5cccc(F)c5)c(Cl)c4)c3c2)o1 [lapatinib]
How it was run: as §1

pictilisib = compound: CS(=O)(=O)N1CCN(Cc2cc3nc(-c4cccc5[nH]ncc45)nc(N4CCOCC4)c3s2)CC1 [pictilisib]
How it was run: as §1

crizotinib = compound: C[C@@H](Oc1cc(-c2cnn(C3CCNCC3)c2)cnc1N)c1c(Cl)ccc(F)c1Cl [crizotinib]
How it was run: as §1

[5] = compound: C[C@H](C1=CC=C(C=C1)C(=O)NC2=C3C=CNC3=NC=C2)N
How it was run: as §1

duvelisib = compound: C[C@H](Nc1ncnc2nc[nH]c12)c1cc2cccc(Cl)c2c(=O)n1-c1ccccc1 [duvelisib]
How it was run: as §1

gandotinib = compound: Cc1cc(Nc2cc(CN3CCOCC3)c3nc(C)c(Cc4ccc(Cl)cc4F)n3n2)n[nH]1 [gandotinib]
How it was run: as §1

tozasertib = compound: Cc1cc(Nc2cc(N3CCN(C)CC3)nc(Sc3ccc(NC(=O)C4CC4)cc3)n2)n[nH]1 [tozasertib]
How it was run: as §1

doramapimod = compound: Cc1ccc(-n2nc(C(C)(C)C)cc2NC(=O)Nc2ccc(OCCN3CCOCC3)c3ccccc23)cc1 [doramapimod]
How it was run: as §1

bafetinib = compound: Cc1ccc(NC(=O)c2ccc(CN3CC[C@H](N(C)C)C3)c(C(F)(F)F)c2)cc1Nc1nccc(-c2cncnc2)n1 [bafetinib]
How it was run: as §1

[6] = compound: Cc1cccc(CC(=O)N2CCc3c2ccc(-c2cn(C)c4ncnc(N)c24)c3F)n1
How it was run: as §1

Measured: log2 fold change

LPIN1 isoform 7 (UniProt Q14693)
Sequence of UniProt Q14693 (Q14693 whole entry, looked up): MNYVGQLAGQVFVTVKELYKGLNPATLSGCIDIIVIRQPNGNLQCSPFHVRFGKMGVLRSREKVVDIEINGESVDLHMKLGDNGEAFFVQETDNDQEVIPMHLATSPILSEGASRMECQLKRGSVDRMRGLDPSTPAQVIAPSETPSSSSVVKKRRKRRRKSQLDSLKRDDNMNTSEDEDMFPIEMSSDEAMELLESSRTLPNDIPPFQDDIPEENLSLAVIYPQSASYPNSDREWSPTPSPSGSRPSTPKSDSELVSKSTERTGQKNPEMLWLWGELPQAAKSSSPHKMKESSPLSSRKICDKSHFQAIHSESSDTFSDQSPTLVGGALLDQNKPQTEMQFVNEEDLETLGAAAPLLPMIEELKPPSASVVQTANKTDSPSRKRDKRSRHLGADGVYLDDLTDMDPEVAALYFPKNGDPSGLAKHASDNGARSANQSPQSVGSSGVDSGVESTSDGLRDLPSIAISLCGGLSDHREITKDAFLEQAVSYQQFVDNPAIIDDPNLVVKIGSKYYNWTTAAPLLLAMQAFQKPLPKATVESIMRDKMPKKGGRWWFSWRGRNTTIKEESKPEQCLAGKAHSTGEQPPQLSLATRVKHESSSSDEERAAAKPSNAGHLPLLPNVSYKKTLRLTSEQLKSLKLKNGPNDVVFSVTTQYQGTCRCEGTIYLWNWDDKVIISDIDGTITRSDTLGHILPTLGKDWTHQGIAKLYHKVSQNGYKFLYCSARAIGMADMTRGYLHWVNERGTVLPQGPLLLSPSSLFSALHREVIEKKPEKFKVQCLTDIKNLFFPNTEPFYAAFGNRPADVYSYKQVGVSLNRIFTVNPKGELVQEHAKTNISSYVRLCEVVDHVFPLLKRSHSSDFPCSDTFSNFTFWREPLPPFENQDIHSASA
inactive: alvocidib -0.054 | Tubastatin A -0.05 | [1] -0.006 | defactinib 0.003 | [2] -0.1 | encorafenib 0.089 | [3] -0.064 | alisertib -0.028 | [4] 0.007 | gefitinib -0.04 | lapatinib -0.052 | pictilisib -0.082 | crizotinib -0.035 | [5] -0.069 | duvelisib -0.097 | gandotinib -0.005 | tozasertib 0.012 | doramapimod 0.013 | bafetinib -0.04 | [6] 0.097

MAP11 (UniProt Q8WVR3)
inactive: alvocidib -0.117 | Tubastatin A -0.091 | [1] 0.021 | defactinib 0.076 | [2] 0.004 | encorafenib -0.058 | [3] -0.084 | alisertib -0.001 | [4] -0.025 | gefitinib -0.046 | lapatinib -0.047 | pictilisib -0.028 | crizotinib -0.011 | [5] -0.102 | duvelisib -0.04 | gandotinib -0.06 | tozasertib -0.024 | doramapimod -0.024 | bafetinib -0.021 | [6] 0.001

MRPL46 (UniProt Q9H2W6)
inactive: alvocidib 0.125 | Tubastatin A -0.097 | [1] 0.28 | defactinib 0.051 | [2] 0.058 | encorafenib -0.032 | [3] 0 | alisertib 0.02 | [4] -0.045 | gefitinib 0.041 | lapatinib 0.019 | pictilisib 0.096 | crizotinib -0.011 | duvelisib 0.033 | gandotinib -0.09 | tozasertib 0.008 | doramapimod 0.024 | bafetinib 0.034 | [6] -0.073
active: [5] 0.452

MED13L (UniProt Q71F56)
inactive: alvocidib 0.042 | Tubastatin A -0.069 | [1] 0.016 | defactinib -0.011 | [2] -0.004 | encorafenib 0.02 | [3] 0.021 | alisertib -0.084 | [4] -0.005 | gefitinib 0.01 | lapatinib 0.034 | pictilisib -0.072 | crizotinib -0.039 | [5] -0.047 | duvelisib -0.083 | gandotinib -0.005 | tozasertib -0.019 | doramapimod 0.026 | bafetinib -0.061 | [6] 0.035

LARP4B (UniProt Q92615)
Sequence of UniProt Q92615 (Q92615 whole entry, looked up): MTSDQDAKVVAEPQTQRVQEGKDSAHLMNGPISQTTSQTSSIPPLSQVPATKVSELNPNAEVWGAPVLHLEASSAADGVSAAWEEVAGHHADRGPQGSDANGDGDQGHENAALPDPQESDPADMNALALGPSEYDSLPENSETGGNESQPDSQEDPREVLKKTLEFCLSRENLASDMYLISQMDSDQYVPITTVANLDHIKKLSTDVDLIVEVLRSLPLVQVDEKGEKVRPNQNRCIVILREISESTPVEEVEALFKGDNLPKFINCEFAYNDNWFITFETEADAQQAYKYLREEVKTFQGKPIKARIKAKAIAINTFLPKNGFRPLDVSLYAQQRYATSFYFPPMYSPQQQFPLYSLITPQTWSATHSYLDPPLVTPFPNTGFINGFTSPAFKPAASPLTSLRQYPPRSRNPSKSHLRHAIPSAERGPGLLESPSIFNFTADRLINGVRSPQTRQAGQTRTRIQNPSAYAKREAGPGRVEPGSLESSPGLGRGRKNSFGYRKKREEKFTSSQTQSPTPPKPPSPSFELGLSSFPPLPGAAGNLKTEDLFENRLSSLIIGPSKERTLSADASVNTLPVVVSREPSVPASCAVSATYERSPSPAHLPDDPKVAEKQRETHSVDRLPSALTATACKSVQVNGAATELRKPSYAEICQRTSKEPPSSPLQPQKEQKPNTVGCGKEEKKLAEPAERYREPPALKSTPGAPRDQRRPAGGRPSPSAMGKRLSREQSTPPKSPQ
inactive: alvocidib 0.001 | Tubastatin A -0.118 | [1] 0.005 | defactinib 0.023 | [2] -0.027 | encorafenib 0.024 | [3] 0.015 | alisertib 0.025 | [4] -0.013 | gefitinib -0.006 | lapatinib 0.01 | pictilisib 0.016 | crizotinib -0.019 | [5] -0.051 | duvelisib -0.033 | gandotinib 0.029 | tozasertib -0.009 | doramapimod -0.044 | bafetinib -0.047 | [6] 0.096

LSM8 (UniProt O95777)
inactive: alvocidib -0.012 | Tubastatin A 0.018 | [1] 0.007 | defactinib 0.048 | [2] -0.028 | encorafenib 0.032 | [3] -0.076 | alisertib -0.026 | [4] 0.005 | gefitinib 0.046 | lapatinib -0.005 | pictilisib -0.067 | crizotinib 0.02 | [5] -0.028 | duvelisib 0.002 | gandotinib 0.007 | tozasertib 0.037 | doramapimod 0.016 | bafetinib 0.176 | [6] 0.026

MAP2K3 isoform 3 (UniProt P46734)
Sequence of UniProt P46734 (P46734 whole entry, looked up): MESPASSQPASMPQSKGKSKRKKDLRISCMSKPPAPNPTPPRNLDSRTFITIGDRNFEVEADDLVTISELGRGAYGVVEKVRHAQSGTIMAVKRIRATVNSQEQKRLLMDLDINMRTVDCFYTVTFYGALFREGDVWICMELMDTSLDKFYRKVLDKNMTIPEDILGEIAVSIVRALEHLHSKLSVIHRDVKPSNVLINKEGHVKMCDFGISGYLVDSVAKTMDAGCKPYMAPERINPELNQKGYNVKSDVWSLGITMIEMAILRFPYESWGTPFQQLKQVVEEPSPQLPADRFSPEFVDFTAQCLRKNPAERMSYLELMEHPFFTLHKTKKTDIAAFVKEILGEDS
inactive: alvocidib 0.05 | Tubastatin A -0.066 | [1] 0.139 | defactinib 0.017 | [2] -0.055 | encorafenib -0.011 | [3] 0.169 | alisertib 0 | [4] -0.171 | gefitinib -0.087 | lapatinib -0.014 | pictilisib -0.102 | crizotinib -0.043 | [5] -0.021 | duvelisib 0.124 | gandotinib 0.038 | tozasertib 0.017 | doramapimod -0.047 | bafetinib -0.012 | [6] -0.035

LRRC40 (UniProt Q9H9A6)
inactive: alvocidib -0.009 | Tubastatin A -0.089 | [1] 0.019 | defactinib 0.013 | [2] -0.012 | encorafenib 0.021 | [3] -0.038 | alisertib 0.031 | [4] -0.008 | gefitinib 0.001 | lapatinib -0.004 | pictilisib -0.012 | crizotinib -0.007 | [5] 0.015 | duvelisib -0.025 | gandotinib -0.088 | tozasertib 0.014 | doramapimod 0.009 | bafetinib -0.028 | [6] -0.032

MRPL19 (UniProt P49406)
inactive: alvocidib -0.056 | Tubastatin A -0.119 | [1] -0.036 | defactinib -0.005 | [2] -0.052 | encorafenib -0.003 | [3] 0.042 | alisertib 0.037 | [4] -0.03 | gefitinib 0.043 | lapatinib -0.026 | pictilisib -0.024 | crizotinib -0.071 | [5] -0.094 | duvelisib -0.026 | gandotinib 0.029 | tozasertib 0.014 | doramapimod 0.011 | bafetinib -0.048 | [6] 0.051

MBLAC2 (UniProt Q68D91)
inactive: alvocidib -0.011 | Tubastatin A 0.033 | [1] 0.041 | defactinib 0.059 | [2] -0.096 | encorafenib 0.06 | [3] -0.003 | alisertib 0.005 | [4] 0.013 | gefitinib 0.033 | lapatinib -0.012 | pictilisib -0.008 | crizotinib 0.025 | [5] -0.027 | duvelisib 0.038 | gandotinib 0.036 | tozasertib 0.084 | doramapimod 0.033 | bafetinib -0.049 | [6] 0.006

MBD2 (UniProt Q9UBB5)
Sequence of UniProt Q9UBB5 (Q9UBB5 whole entry, looked up): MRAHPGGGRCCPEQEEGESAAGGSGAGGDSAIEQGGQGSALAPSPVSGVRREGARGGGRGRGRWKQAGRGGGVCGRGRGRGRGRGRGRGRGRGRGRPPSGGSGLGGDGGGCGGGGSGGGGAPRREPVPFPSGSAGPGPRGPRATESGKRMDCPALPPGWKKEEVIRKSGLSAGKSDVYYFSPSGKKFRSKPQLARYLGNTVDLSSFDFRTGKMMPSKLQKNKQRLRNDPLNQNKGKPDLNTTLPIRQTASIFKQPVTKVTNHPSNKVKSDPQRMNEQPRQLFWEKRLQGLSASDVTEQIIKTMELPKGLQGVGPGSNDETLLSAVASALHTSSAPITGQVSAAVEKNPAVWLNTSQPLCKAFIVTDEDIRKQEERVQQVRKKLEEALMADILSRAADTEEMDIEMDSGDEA
inactive: alvocidib 0.026 | Tubastatin A -0.06 | [1] 0.001 | defactinib 0.022 | [2] 0.083 | encorafenib 0.013 | [3] -0.061 | alisertib 0.031 | [4] 0.024 | gefitinib -0.016 | lapatinib -0.009 | pictilisib 0.017 | crizotinib 0.006 | [5] -0.035 | duvelisib 0.02 | gandotinib -0.004 | tozasertib 0.029 | doramapimod 0.045 | bafetinib -0.006 | [6] -0.032

KIF4B (UniProt Q2VIQ3)
inactive: alvocidib -0.01 | [1] 0.024 | defactinib 0.008 | [2] -0.039 | encorafenib 0.034 | [3] 0.146 | alisertib -0.018 | [4] -0.006 | gefitinib -0.018 | lapatinib 0.03 | pictilisib -0.001 | crizotinib -0.02 | [5] 0.029 | duvelisib -0.023 | gandotinib -0.051 | tozasertib -0.033 | doramapimod 0.015 | bafetinib -0.04 | [6] 0.035
active: Tubastatin A -0.207

LYRM4 (UniProt Q9HD34)
Sequence of UniProt Q9HD34 (Q9HD34 whole entry, looked up): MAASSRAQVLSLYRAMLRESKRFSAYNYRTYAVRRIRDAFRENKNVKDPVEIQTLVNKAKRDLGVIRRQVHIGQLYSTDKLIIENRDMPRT
active: [5] 0.413
inactive: alvocidib 0.013 | Tubastatin A 0.068 | [1] -0.042 | defactinib 0 | [2] 0.036 | encorafenib -0.008 | [3] 0 | alisertib 0.007 | [4] 0 | gefitinib 0.008 | lapatinib -0.036 | pictilisib -0.026 | crizotinib -0.034 | duvelisib 0.031 | gandotinib -0.095 | tozasertib -0.021 | doramapimod -0.047 | bafetinib 0.008 | [6] -0.007

MAST4 (UniProt O15021)
Sequence of UniProt O15021 (O15021 whole entry, looked up): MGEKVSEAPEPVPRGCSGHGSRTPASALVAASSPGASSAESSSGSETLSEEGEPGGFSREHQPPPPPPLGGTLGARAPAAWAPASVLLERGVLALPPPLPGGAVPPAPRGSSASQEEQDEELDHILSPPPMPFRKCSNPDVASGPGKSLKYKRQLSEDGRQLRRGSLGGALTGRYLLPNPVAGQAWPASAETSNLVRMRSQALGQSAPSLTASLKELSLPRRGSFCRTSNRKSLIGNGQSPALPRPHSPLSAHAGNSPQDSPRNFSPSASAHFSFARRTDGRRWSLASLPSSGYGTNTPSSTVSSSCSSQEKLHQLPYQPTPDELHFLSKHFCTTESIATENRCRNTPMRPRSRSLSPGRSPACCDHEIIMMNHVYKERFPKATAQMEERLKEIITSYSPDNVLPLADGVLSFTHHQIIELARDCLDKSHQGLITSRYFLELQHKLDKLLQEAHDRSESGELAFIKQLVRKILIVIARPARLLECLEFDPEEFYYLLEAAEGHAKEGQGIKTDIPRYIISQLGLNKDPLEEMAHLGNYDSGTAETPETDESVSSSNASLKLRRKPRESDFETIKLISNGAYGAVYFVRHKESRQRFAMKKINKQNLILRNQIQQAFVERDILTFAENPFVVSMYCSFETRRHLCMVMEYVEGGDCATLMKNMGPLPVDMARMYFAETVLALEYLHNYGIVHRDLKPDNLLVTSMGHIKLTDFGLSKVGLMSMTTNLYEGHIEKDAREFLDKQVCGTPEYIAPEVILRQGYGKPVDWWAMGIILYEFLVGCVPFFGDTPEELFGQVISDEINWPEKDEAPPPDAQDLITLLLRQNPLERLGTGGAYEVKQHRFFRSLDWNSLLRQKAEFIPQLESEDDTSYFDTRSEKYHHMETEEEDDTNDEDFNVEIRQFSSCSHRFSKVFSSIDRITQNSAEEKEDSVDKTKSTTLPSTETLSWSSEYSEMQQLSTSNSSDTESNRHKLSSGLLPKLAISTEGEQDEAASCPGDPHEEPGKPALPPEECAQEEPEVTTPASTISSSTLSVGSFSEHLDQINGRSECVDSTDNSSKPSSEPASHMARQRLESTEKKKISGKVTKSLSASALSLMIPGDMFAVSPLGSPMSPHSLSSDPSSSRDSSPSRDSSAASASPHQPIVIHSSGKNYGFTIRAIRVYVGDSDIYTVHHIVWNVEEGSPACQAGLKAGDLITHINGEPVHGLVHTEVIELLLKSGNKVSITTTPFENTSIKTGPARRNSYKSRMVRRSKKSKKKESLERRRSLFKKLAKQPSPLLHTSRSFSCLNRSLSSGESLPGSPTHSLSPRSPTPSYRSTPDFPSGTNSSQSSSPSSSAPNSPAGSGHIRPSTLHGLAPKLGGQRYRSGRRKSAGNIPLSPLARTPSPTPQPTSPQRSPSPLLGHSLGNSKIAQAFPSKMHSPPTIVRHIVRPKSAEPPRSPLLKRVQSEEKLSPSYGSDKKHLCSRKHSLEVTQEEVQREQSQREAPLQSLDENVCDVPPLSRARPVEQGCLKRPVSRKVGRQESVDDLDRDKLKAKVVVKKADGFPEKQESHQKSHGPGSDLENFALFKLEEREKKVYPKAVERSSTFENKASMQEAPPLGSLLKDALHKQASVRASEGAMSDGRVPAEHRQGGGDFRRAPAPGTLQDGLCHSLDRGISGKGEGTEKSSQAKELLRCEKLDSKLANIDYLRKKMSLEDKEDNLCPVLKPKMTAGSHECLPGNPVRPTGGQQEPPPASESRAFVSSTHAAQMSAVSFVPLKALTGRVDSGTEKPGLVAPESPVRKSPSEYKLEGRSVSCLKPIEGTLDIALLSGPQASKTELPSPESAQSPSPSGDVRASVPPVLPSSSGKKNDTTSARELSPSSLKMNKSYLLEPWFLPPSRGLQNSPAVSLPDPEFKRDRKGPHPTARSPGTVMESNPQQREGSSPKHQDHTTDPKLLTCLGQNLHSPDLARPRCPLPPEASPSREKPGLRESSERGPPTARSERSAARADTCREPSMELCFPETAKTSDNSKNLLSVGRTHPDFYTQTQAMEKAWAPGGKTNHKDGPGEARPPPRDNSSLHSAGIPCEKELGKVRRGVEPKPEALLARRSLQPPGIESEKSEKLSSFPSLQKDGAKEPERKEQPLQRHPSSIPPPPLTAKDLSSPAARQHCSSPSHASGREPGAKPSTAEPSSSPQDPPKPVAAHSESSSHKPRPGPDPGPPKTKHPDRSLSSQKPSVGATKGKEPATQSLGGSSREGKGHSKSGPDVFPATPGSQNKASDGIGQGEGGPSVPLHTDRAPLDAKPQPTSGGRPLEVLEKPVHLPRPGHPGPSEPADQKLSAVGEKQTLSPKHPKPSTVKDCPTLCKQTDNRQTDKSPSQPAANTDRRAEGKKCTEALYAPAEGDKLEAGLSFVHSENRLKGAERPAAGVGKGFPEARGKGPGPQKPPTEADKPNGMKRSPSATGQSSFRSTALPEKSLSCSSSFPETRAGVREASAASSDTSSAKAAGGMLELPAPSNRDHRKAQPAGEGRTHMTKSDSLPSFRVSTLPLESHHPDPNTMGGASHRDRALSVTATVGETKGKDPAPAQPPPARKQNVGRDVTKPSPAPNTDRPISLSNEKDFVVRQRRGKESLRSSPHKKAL
inactive: alvocidib 0.042 | Tubastatin A -0.11 | [1] 0.394 | defactinib 0.282 | [2] -0.173 | encorafenib -0.036 | [3] 0.006 | alisertib -0.043 | [4] 0.032 | gefitinib -0.066 | lapatinib -0.12 | pictilisib 0.122 | crizotinib 0.079 | [5] -0.065 | duvelisib -0.089 | gandotinib 0.374 | tozasertib 0.274 | doramapimod -0.121 | bafetinib -0.103 | [6] 0.017

LAP3 (UniProt P28838)
active: [5] -0.531 | gandotinib 0.385 | [6] 0.331
inactive: alvocidib -0.249 | Tubastatin A 0.082 | [1] 0.069 | defactinib -0.063 | [2] 0.191 | encorafenib 0.006 | [3] 0.004 | alisertib -0.02 | [4] 0.038 | gefitinib -0.004 | lapatinib -0.021 | pictilisib 0.003 | crizotinib -0.102 | duvelisib 0.034 | tozasertib -0.126 | doramapimod 0.02 | bafetinib 0.014

LIMS1 isoform 3 (UniProt P48059)
inactive: alvocidib -0.014 | Tubastatin A 0.034 | [1] 0.017 | defactinib 0.048 | [2] 0.02 | encorafenib 0.004 | [3] -0.118 | alisertib 0.011 | [4] -0.003 | gefitinib -0.097 | lapatinib 0.002 | pictilisib -0.019 | crizotinib 0.103 | [5] -0.045 | duvelisib -0.023 | gandotinib 0.008 | tozasertib -0.02 | doramapimod -0.068 | bafetinib -0.035 | [6] 0.038
